# How the values were obtained:
# Assay in all cases: DAPPL (digital affinity profiling via proximity ligation, sequencing); 10 mM Tris-HCl pH 7.5, 50 mM NaCl, 1 mM DTT, 4% glycerol, room temperature, 30 min; GST-TFs on glutathione beads, 16-mer random dsDNA library, 0.1% formaldehyde crosslink after washing; high values mean tight binding
# FLI1 = target: T1, FLI1 (Homo sapiens, UniProt Q01543 1-452); details: protein: recombinant; tags: N-terminal GST; dsDNA, one strand shown
# T1 sequence: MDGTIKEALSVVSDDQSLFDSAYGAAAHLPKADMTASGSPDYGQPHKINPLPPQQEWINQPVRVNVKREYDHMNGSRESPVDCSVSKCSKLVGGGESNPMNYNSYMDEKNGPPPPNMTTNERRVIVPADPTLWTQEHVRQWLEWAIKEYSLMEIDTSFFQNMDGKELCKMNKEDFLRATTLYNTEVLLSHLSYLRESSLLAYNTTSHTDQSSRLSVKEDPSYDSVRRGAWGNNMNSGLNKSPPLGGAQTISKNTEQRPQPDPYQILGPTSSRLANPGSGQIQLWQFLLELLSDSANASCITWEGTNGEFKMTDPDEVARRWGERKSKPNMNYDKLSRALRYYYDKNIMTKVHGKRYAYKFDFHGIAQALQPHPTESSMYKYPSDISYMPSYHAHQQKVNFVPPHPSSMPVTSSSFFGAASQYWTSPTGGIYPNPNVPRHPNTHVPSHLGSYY
# Method in brief: (§1)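 After expression in yeast as GST fusions, human transcription factors were bound to glutathione beads, DNA-barcoded and mixed with a tag-only sample. The pools were incubated with 200 nmole of a 16-mer random double-stranded DNA library in Tris/NaCl/DTT/glycerol buffer (30 min, room temperature), washed and crosslinked with 0.1% formaldehyde. Proximity ligation with BsaI/T4 ligase ran for 1 h at 37 °C, before PCR amplification and sequencing on an Illumina NextSeq500. Binding signal is a hexamer's read frequency for a factor divided by its frequency for the tag-only sample.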
# ELK1 = target: T2, ELK1 (Homo sapiens, UniProt P19419 1-428); details: protein: recombinant; tags: N-terminal GST; dsDNA, one strand shown
# T2 sequence: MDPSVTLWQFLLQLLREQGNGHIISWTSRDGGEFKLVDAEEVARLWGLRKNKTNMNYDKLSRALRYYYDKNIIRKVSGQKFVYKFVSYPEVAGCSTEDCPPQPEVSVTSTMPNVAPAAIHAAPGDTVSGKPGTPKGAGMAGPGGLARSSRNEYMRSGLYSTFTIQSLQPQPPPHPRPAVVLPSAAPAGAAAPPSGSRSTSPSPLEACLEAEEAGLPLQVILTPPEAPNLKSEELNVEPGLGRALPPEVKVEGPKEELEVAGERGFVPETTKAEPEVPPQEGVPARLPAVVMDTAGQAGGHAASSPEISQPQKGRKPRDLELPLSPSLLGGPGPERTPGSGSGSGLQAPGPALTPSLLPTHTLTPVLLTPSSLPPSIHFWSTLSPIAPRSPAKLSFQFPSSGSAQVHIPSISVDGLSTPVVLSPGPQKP
# Method in brief: as §1
# GABPA = target: T3, GABPA (Homo sapiens, UniProt Q06546 1-454); details: protein: recombinant; tags: N-terminal GST; dsDNA, one strand shown
# T3 sequence: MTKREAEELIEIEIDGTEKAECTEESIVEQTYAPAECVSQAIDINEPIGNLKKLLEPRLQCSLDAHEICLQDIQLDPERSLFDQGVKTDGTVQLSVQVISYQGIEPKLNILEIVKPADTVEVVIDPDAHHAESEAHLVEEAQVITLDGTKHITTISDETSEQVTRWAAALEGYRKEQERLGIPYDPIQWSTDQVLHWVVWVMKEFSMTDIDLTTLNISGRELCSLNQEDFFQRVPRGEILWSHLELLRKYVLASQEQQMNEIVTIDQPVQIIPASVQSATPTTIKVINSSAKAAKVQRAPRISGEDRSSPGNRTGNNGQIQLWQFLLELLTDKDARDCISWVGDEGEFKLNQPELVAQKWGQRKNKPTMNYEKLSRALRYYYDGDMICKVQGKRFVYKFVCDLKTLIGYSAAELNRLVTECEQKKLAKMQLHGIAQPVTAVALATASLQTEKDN
# Method in brief: as §1
# ETV2 = target: T4, ETV2 (Homo sapiens, UniProt O00321 1-342); details: protein: recombinant; tags: N-terminal GST; dsDNA, one strand shown
# T4 sequence: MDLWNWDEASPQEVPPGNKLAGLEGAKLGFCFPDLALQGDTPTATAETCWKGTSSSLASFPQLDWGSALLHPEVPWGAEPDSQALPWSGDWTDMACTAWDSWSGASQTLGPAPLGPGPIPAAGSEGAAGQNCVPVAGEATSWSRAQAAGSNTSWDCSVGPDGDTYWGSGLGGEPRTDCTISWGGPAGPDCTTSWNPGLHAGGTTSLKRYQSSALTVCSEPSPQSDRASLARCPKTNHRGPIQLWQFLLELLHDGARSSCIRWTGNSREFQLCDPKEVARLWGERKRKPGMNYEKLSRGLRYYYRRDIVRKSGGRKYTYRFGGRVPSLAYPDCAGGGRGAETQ
# Method in brief: as §1
# ELF3 = target: T5, ELF3 (Homo sapiens, UniProt P78545 1-371); details: protein: recombinant; tags: N-terminal GST; dsDNA, one strand shown
# T5 sequence: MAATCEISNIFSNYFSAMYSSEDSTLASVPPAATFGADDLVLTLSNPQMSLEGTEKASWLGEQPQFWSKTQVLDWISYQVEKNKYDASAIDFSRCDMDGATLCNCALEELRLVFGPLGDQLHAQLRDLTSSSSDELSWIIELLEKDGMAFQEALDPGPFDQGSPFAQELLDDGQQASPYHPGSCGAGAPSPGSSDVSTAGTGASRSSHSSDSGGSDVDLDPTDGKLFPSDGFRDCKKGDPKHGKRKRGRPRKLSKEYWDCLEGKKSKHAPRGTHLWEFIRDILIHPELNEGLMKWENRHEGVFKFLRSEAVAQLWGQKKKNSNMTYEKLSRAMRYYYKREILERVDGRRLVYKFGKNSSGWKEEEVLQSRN
# Method in brief: as §1
# HSF1 = HSF1 (Homo sapiens, UniProt Q00613 1-529); details: protein: recombinant; tags: N-terminal GST; chain copies: 3; dsDNA, one strand shown
# HSF1, sequence (Q00613 whole entry): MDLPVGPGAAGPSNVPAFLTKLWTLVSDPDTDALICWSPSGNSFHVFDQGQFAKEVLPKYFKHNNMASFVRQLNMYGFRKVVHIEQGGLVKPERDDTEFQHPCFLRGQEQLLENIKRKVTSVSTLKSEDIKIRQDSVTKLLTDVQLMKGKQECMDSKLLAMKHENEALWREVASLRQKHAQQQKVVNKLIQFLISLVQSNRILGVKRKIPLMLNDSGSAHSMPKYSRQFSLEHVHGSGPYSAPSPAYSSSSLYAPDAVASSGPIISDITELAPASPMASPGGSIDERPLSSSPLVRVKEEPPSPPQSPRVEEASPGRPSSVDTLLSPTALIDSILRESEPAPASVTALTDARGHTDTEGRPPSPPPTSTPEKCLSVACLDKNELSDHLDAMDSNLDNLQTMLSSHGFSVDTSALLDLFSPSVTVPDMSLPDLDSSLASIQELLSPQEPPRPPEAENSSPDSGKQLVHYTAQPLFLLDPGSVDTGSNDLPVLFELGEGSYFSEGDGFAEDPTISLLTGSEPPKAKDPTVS
# Method in brief: as §1
# ELF5 = target: T6, ELF5 (Homo sapiens, UniProt Q9UKW6-2 1-255); details: protein: recombinant; tags: N-terminal GST; dsDNA, one strand shown
# T6 sequence: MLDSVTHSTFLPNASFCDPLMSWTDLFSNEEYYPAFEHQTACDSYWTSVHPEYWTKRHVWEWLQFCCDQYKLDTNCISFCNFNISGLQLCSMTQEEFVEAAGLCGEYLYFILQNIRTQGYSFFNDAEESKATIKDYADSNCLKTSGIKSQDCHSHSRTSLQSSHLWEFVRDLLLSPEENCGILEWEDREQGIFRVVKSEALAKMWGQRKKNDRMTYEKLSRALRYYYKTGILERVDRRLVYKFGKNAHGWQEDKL
# Method in brief: as §1
# ETV1 = ETV1 (Homo sapiens, UniProt P50549 1-477); details: protein: recombinant; tags: N-terminal GST; dsDNA, one strand shown
# ETV1, sequence (P50549 whole entry): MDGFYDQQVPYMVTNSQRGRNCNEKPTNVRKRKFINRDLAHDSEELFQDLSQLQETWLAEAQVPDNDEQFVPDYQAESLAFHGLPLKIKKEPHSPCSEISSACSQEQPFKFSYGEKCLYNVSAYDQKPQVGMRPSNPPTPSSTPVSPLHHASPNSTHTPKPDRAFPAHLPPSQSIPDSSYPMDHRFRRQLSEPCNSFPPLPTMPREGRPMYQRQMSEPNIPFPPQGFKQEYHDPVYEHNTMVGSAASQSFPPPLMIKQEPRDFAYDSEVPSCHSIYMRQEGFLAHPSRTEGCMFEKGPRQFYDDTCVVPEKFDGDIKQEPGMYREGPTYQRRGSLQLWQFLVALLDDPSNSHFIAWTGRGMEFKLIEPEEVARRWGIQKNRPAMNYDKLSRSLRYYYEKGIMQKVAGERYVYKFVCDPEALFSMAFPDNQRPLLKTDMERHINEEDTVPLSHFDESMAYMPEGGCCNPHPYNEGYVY
# Method in brief: as §1
# ERF = target: T7, ERF (Homo sapiens, UniProt P50548 1-548); details: protein: recombinant; tags: N-terminal GST; dsDNA, one strand shown
# T7 sequence: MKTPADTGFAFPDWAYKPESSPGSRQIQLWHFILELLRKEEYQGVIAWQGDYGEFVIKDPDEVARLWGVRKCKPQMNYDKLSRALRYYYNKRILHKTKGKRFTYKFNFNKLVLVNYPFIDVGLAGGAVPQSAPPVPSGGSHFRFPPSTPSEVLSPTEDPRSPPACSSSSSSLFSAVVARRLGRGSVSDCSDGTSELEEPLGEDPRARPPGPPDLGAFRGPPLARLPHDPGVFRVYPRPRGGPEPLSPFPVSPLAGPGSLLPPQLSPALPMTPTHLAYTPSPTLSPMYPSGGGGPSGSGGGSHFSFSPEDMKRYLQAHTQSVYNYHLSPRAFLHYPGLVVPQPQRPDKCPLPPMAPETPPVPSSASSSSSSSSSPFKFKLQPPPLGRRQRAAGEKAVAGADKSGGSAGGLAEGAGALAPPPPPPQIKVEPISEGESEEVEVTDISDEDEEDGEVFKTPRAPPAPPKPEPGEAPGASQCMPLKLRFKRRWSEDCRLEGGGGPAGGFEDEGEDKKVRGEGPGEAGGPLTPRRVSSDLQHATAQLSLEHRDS
# Method in brief: as §1
# ETV7 = target: T8, ETV7 (Homo sapiens, UniProt Q9Y603 1-341); details: protein: recombinant; tags: N-terminal GST; dsDNA, one strand shown
# T8 sequence: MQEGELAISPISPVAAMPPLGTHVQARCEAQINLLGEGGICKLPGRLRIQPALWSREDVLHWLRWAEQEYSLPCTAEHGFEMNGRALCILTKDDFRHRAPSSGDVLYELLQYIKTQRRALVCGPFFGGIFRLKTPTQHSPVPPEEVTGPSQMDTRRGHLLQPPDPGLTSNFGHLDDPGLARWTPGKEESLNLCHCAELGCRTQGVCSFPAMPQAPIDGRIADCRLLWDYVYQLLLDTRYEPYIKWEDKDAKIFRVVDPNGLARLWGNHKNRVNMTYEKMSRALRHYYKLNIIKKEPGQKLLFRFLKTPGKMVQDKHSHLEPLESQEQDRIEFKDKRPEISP
# Method in brief: as §1
sequence,measurement,setting,value
GACCGC,binding signal,FLI1,"1.06 fold enrichment (6-mer frequency, TF over GST control)"
same,binding signal,ELK1,"1.01 fold enrichment (6-mer frequency, TF over GST control)"
same,binding signal,GABPA,"1.06 fold enrichment (6-mer frequency, TF over GST control)"
same,binding signal,ETV2,"1.03 fold enrichment (6-mer frequency, TF over GST control)"
same,binding signal,ELF3,"1.01 fold enrichment (6-mer frequency, TF over GST control)"
TACCAG,binding signal,HSF1,"1.22 fold enrichment (6-mer frequency, TF over GST control)"
GCTGGA,binding signal,HSF1,"1.19 fold enrichment (6-mer frequency, TF over GST control)"
GACGTT,binding signal,FLI1,"1.05 fold enrichment (6-mer frequency, TF over GST control)"
same,binding signal,ELF5,"1.01 fold enrichment (6-mer frequency, TF over GST control)"
CTAGAG,binding signal,HSF1,"1.58 fold enrichment (6-mer frequency, TF over GST control)"
CGTTGG,binding signal,FLI1,"1.08 fold enrichment (6-mer frequency, TF over GST control)"
same,binding signal,ETV1,"1.01 fold enrichment (6-mer frequency, TF over GST control)"
same,binding signal,ERF,"1.07 fold enrichment (6-mer frequency, TF over GST control)"
same,binding signal,ETV7,"1.07 fold enrichment (6-mer frequency, TF over GST control)"

# Reference: article PMC7862700, “An all-to-all approach to the identification of sequence-specific readers for epigenetic DNA modifications on cytosine”
